Experimental data as given in PubChem BioAssay (Tox21).
Where “and” joins values, the source holds several entries; their conditions need not be identical. Equal entries are not always repeated. Inconclusive results are not listed. More than one record can exist for a structure, and the calls need not agree. Calls of active or inactive are those of the source. Unless noted, the call rests on the fitted dose curve; in most records, active means well fitted curve in the direction sought with a large enough effect in the repeat runs; inconclusive means weak or mixed curves; inactive means no such curve, though single readings can be large; an effect the other way counts as inactive or inconclusive.

Tests used:
[1] = qHTS assay to identify small molecule agonists of the hypoxia (HIF-1) signaling pathway - cell viability counter screen (AID 1224844; calls by dose curve; further: nearly all actives have a fitted effect of over 50% in size; further: potency means the concentration at half of the fitted maximal effect)
How it was run: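 Cytotoxicity measured by CellTiter-Glo ATP luminescence in the wells also read for beta-lactamase signal. Cells were HRE-bla ME-180 (2,000/well, 0.5% dialyzed FBS), exposed to compounds for 17 h at 37C.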

[2] = qHTS assay to identify small molecule agonists of H2AX (AID 1224845; active means well fitted activation curve with a large enough effect in the signal ratio in the repeat runs, not every such curve was filed as active; the % refers to the signal ratio; further: potency means the concentration at half of the fitted maximal effect)
How it was run: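 Phospho-H2AX Ser139 measured by HTRF (ex 320 nm; em 665 and 620 nm) after 24 hr antibody incubation. Compounds, 15 concentrations, 0.76% DMSO, were applied to CHO-K1 cells for 3hr at 37C before lysis.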

[3] = qHTS assay to identify small molecule agonists of the hypoxia (HIF-1) signaling pathway (AID 1224846; active means well fitted activation curve with a large enough effect in the signal ratio in the repeat runs, not every such curve was filed as active; the % refers to the signal ratio)
How it was run: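 Compounds added to ME-180 cells carrying hypoxia-response-element beta-lactamase reporter (0.5% dialyzed FBS, 5 h preplating), 17 h at 37C; agonist activity detected by CCF4-AM B/G FRET read-out.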

[4] = qHTS assay to identify small molecule agonists of H2AX - cell viability counter screen (AID 1224847; calls by dose curve; further: nearly all actives have a fitted effect of over 30% in size; further: potency means the concentration at half of the fitted maximal effect)
How it was run: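 CHO-K1 cells plated overnight at 37C, then exposed 3 h at 37C to compounds at 15 concentrations (0.76% DMSO final). Viability by CellTiter-Glo luminescence after 30 min at room temperature.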

[5] = qHTS assay to identify small molecule antagonists of the estrogen related receptor (ERR) signaling pathway from Tox21 library (AID 1224848); further: nearly all actives have a fitted effect of over 50% in size; further: potency means the concentration at half of the fitted maximal effect
How it was run: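 Luciferase luminescence (ONE-Glo, 30 min room temperature) was the read-out. Cells of the NTP-supplied ERR line, 2,000 per well, were given 6 h at 37 C before compound addition in DMSO and 18 h exposure at 37 C.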

[6] = qHTS assay to identify small molecule agonists of the estrogen related receptor (ERR) signaling pathway from Tox21 library (AID 1224849; calls by dose curve; further: nearly all actives have a fitted effect of over 15% in size); conditions: ERR reporter cell line, ONE-Glo luciferase, 18 h
How it was run: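 Luminescent agonist read-out (One-Glo, 30-minute room-temperature incubation) following 18-hour compound treatment at 37 C of the ERR cell line, which had been plated 6 hours before dosing.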

[7] = qHTS RealTime-Glo MT Cell Viability Assay in HepG2 cells - 24 hour (AID 1224867); further: nearly all actives have a fitted effect of over 50% in size; further: potency means the concentration at half of the fitted maximal effect
How it was run: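 Tox21 10K library screened in qHTS format on HepG2 cells carrying RealTime-Glo reagents. Compounds were added after a 5 h preincubation, and the luminescent signal from continuous culture was measured repeatedly during 40 h treatment.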

[8] = qHTS RealTime-Glo MT Cell Viability Assay in HEK293 cells - 32 hour (AID 1224868); further: nearly all actives have a fitted effect of over 50% in size; further: potency means the concentration at half of the fitted maximal effect
How it was run: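 Luminescence generated by NanoLuc from substrate produced by living HEK293 cells served as the viability signal. Each value reflects the reading at its stated time point during continuous 40 h compound exposure at 37 C.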

[9] = A CellTox Green Cytotoxicity Assay to monitor cytotoxicity in HEK293 cells - 0 hour (AID 1224869); further: nearly all actives have a fitted effect of over 50% in size; further: potency means the concentration at half of the fitted maximal effect
How it was run: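 Fluorescence from a DNA-binding dye excluded by viable cells was measured repeatedly in the same HEK293 wells (600 cells/well) during continuous compound exposure at 37 C. Each assay gives one read point: 0, 8, 16, 24, 32 or 40 h.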

[10] = qHTS RealTime-Glo MT Cell Viability Assay in HepG2 cells - 40 hour (AID 1224870); further: nearly all actives have a fitted effect of over 50% in size; further: potency means the concentration at half of the fitted maximal effect
How it was run: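 Real-time viability: cells seeded at 600 per well together with NanoLuc and cell-permeant prosubstrate, compounds added after 5 h incubation. Luminescence tracked at 0, 8, 16, 24, 32 and 40 h of exposure.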
On the % scale 0 is the no-effect control and ±100 the full control effect.

C1CS1
inactive: Potency [1] | Potency [2] | outcome [3] | Potency [4] | Potency [5] | activity change, positive = activation ([6]; at 92.4 µM (top of the series)) -0.221% | Potency [7] | Potency [8] | Potency [9] | Potency [10]

CN1CC[C@]23c4c5ccc(O)c4O[C@H]2[C@@H](O)C=C[C@H]3[C@H]1C5
inactive: Potency [1] | Potency [2] | outcome [3] | Potency [4] | Potency [5] | Potency [7] | Potency [8] | Potency [9] | Potency [10]

Clc1ccc(Cl)c(Cl)c1
inactive: Potency [1] | Potency [2] | outcome [3] | Potency [4] | Potency [5] | Potency [7] | Potency [8] | Potency [9] | Potency [10]

COC1=CC(=O)O[C@@H](/C=C/c2ccc3c(c2)OCO3)C1
inactive: Potency [1] | Potency [2] | outcome [3] | Potency [4] | activity change, positive = activation ([6]; at 92.4 µM (top of the series)) -47.8% | Potency [7] | Potency [8] | Potency [9] | Potency [10]
active: Potency [5] 20.8 µM

CCNC(=O)NC(=O)/C(C#N)=N/OC
inactive: Potency [1] | Potency [2] | outcome [3] | Potency [4] | Potency [5] | activity change, positive = activation ([6]; at 92.4 µM (top of the series)) -6.66% | Potency [7] | Potency [8] | Potency [9] | Potency [10]

C=CCc1ccccc1O
inactive: Potency [1] | Potency [2] | outcome [3] | Potency [4] | Potency [5] | Potency [7] | Potency [9] | Potency [10]

Nc1ccccc1C(=O)OCCc1ccccc1
inactive: Potency [1] | Potency [2] | outcome [3] | Potency [5] | Potency [7] | Potency [10]
active: Potency [4] 101 µM and 89.8 µM | activity change, positive = activation ([6]; at 92.4 µM (top of the series)) 18.1% and 10.8% | Potency [8] 24.5 µM
inactive and 43.6 µM (active): Potency [9]

Cc1nc2ccccc2c(=O)n1-c1ccccc1Cl
inactive: Potency [1] | outcome [3] | Potency [4] | activity change, positive = activation ([6]; at 92.4 µM (top of the series)) -29.9% | Potency [7] | Potency [9] | Potency [10]
active: Potency [2] 27.8 µM | Potency [8] 21.4 µM

CCCCNC(=O)OCC#CI
inactive: Potency [2] | outcome [3] | activity change, positive = activation ([6]; at 92.4 µM (top of the series)) -71.4% and -29.5% | Potency [9]
active: Potency [1] 48.7 µM | Potency [4] 50.2 µM and 101 µM | Potency [5] 68.2 µM | Potency [7] 7.72 µM and 3.89 µM | Potency [8] 24.4 µM and 24.5 µM | Potency [10] 4.87 µM and 2.19 µM

O=C(Cc1ccccc1)OCCc1ccccc1
inactive: Potency [1] | Potency [2] | outcome [3] | Potency [4] | Potency [5] | Potency [7] | Potency [8] | Potency [9] | Potency [10]

CC(C)(C)NCC(O)c1ccccc1Cl (centres undefined)
inactive: Potency [1] | Potency [2] | outcome [3] | Potency [4] | Potency [5] | activity change, positive = activation ([6]; at 42.5 µM (top of the series)) 4.93% | Potency [7] | Potency [8] | Potency [9] | Potency [10]

CCCC(C)(COC(N)=O)COC(=O)NC(C)C (centres undefined)
inactive: Potency [1] | Potency [2] | outcome [3] | Potency [4] | Potency [5] | activity change, positive = activation ([6]; at 42.5 µM (top of the series)) 0.487% | activity change, positive = activation ([6]; at 92.4 µM (top of the series)) -2.02% | Potency [7] | Potency [8] | Potency [9] | Potency [10]

C[C@H]1[C@@H]2Cc3ccc(O)cc3[C@@]1(C)CCN2C
inactive: Potency [1] | Potency [2] | outcome [3] | Potency [4] | Potency [5] | Potency [7] | Potency [8] | Potency [9] | Potency [10]

O=S(=O)(c1ccccc1)c1ccccc1
inactive: Potency [1] | Potency [2] | outcome [3] | Potency [4] | Potency [5] | Potency [7] | Potency [8] | Potency [9] | Potency [10]

C=C(Cl)Cl
inactive: Potency [1] | Potency [2] | outcome [3] | Potency [4] | Potency [5] | activity change, positive = activation ([6]; at 92.4 µM (top of the series)) -0.979% | Potency [7] | Potency [8] | Potency [9] | Potency [10]

O=C(Cl)OCCOCCOC(=O)Cl
inactive: Potency [1] | Potency [2] | outcome [3] | Potency [4] | Potency [5] | activity change, positive = activation ([6]; at 92.4 µM (top of the series)) 1.12% | Potency [7] | Potency [8] | Potency [9] | Potency [10]

CCC(C)(C)O
inactive: Potency [1] | Potency [2] | outcome [3] | Potency [4] | Potency [7] | Potency [8] | Potency [9] | Potency [10]

Nc1ccccc1C(=O)OCC(O)CO (centres undefined)
inactive: Potency [1] | Potency [2] | outcome [3] | Potency [4] | Potency [7] | Potency [8] | Potency [9] | Potency [10]

FC(Cl)(Cl)C(F)(Cl)Cl
inactive: Potency [1] | Potency [2] | outcome [3] | Potency [4] | Potency [7] | Potency [8] | Potency [9] | Potency [10]

C[N+]1(CCF)[C@@H]2CC[C@H]1CC(OC(=O)C(O)(c1ccccc1)c1ccccc1)C2 (some centres undefined)
inactive: Potency [1] | Potency [2] | outcome [3] | Potency [4] | Potency [7] | Potency [8] | Potency [9] | Potency [10]

CCCCC1C(=O)NC(=O)N(C2CCCCC2)C1=O (centres undefined)
inactive: Potency [1] | Potency [2] | outcome [3] | Potency [4] | Potency [7] | Potency [8] | Potency [9] | Potency [10]

CC(CC(C(N)=O)(c1ccccc1)c1ccccc1)N(C)C (centres undefined)
inactive: Potency [1] | Potency [2] | outcome [3] | Potency [4] | Potency [7] | Potency [8] | Potency [9] | Potency [10]

CN1CC[C@]23c4c5ccc(O)c4O[C@H]2[C@@H](O)CC[C@H]3[C@H]1C5
inactive: Potency [1] | Potency [2] | outcome [3] | Potency [4] | Potency [7] | Potency [8] | Potency [9] | Potency [10]
